# High-throughput results as filed in PubChem.
# Only some compounds are listed: those with a hit (about 2.7% of all), similar ones and a draw of the others.
# MRP resist rev: compounds reversing MRP-mediated drug resistance | H69AR cells + 2 uM doxorubicin, CellTiter-Glo, 72 h | AID 602 | actives 0.04% (n = 85,000) | differential viability (reversal), % at 10 µM;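 active = viability drop by adding the cancer drug above about 55%, with treated viability meeting a 40% cutoff, limit read from the data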;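 note: viability without doxorubicin minus viability with 2 µM doxorubicin for each compound; larger differential means the compound sensitizes cells more to doxorubicin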
# ERb SRC1 inh: blocks coactivator binding to human estrogen receptor beta | Q92731 | TR-FRET ER-beta LBD / SRC1-Cy5 peptide binding; receptor agonist-loaded with 1 µM estradiol | inhibition, % at 25.6 µM | actives 1.3% (n = 86,000);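 active = compounds whose percent inhibition of the receptor-coactivator binding signal exceeds about 50% in the single-dose screen, limit read from the data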;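 note: 0% = receptor plus peptide wells without compound and 100% = peptide-only wells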
# Target sequence (Q92731 whole entry, looked up, the tested form may be a part): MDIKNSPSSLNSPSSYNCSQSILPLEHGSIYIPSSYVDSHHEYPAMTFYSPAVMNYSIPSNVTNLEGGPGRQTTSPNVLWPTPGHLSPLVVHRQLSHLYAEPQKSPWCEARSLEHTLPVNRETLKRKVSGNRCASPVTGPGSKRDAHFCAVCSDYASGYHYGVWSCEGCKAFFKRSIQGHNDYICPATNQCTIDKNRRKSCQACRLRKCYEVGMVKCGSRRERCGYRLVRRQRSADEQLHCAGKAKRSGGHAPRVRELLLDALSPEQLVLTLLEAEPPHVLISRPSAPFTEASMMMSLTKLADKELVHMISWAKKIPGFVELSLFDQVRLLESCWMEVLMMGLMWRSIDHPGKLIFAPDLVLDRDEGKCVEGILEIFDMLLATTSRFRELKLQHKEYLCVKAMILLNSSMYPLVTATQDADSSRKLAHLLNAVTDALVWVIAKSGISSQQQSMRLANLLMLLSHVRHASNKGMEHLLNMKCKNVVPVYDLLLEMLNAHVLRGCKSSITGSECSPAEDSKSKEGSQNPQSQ
# MRP-1 activ: activates MRP-1; H69AR cells + doxorubicin, viability rescue, CellTiter-Glo; viability increase, % at 10 µM; actives 0.61% (n = 140,000); AID 799;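 active = viability gain under doxorubicin at or above a set limit, the compound median plus 3 SD, cut at about 4.7% in these data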;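 note: MRP-1 overexpressing cells given doxorubicin 25 µM after compound pretreatment; 18-22 h compound pretreatment then 72 h with doxorubicin before readout; 0% = doxorubicin-only wells and 100% = vehicle-treated cells without doxorubicin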
# ERa coact pot: ER-alpha (human) coactivator binding potentiation; TR-FRET ERalpha-LBD/SRC-Cy5 coactivator binding, 2 h; 100 = basal binding, no effect; coactivator binding (% of control), % at 25.6 µM; actives 1.3% (n = 86,000); AID 639; in the data active = activity above about 200%;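 note: binding measured in presence of low estradiol as agonist stimulus; 0% = peptide alone without receptor and 100% = receptor with peptide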
# ERa SRC1 inh: ER-alpha (human) coactivator binding inhibition; P03372; TR-FRET ER-alpha LBD / SRC-1 peptide, estradiol-bound; inhibition, % at 25.6 µM; actives 1.7% (n = 86,000); in the data active = inhibition above about 50%;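 note: 0% = receptor plus peptide control and 100% = peptide only without receptor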
# * hit, by the source's call; nt = no result shown; [ ] = another dose, or the depositor's remark.
SMILES,MRP resist rev,ERb SRC1 inh,MRP-1 activ,ERa coact pot,ERa SRC1 inh
Cc1ccc(C(=O)N/N=C/c2ccc([N+](=O)[O-])s2)cc1,-7,40,-6,36,67*
COc1ccc(CCNC(=O)c2ccc3c(=O)n(Cc4ccco4)c(=S)[nH]c3c2)cc1OC,-2,40,-3,75,61*[fluorescence artefact?]
COc1ccccc1OC1=NS(=O)(=O)c2ccccc21,-20,3,0,16,78*[fluorescence artefact?]
COc1cc(/C=N/NC(=O)c2cccnc2)ccc1OS(=O)(=O)c1cc(C)ccc1C,nt,nt,-1,nt,nt
Cc1nn(CC(=O)NCc2ccccc2)c(=O)c2ccccc12,5,-20,0,99,-19
O=C(Nc1nc(-c2cccs2)cs1)c1ccc(S(=O)(=O)N2CCCC2)cc1,3,51*[fluorescence artefact?],-3,190,13
CCOc1ccc(C(=O)NCCn2cc(SCC(=O)Nc3cc(C)on3)c3ccccc32)cc1,-27,0,-2,155,12
Cc1ccc(S(=O)(=O)N(C)CCCC(=O)Nc2ccc(C)cc2C)cc1,nt,nt,-1,nt,nt
Cc1ccc2nc(-c3cccc(NC(=O)c4ccc5c(c4)OCCO5)c3)oc2c1,-1,42,1,102,68*[fluorescence artefact?]
CCOC(=O)c1ccc(NC(=O)c2cn(CCC#N)nc2-c2ccc3c(c2)OCCO3)cc1,nt,nt,2,nt,nt
O=C(NCCc1ccccc1)C(=O)Nc1nccs1,nt,nt,-2,nt,nt
COc1cccc(C2C(C(=O)Nc3nc4ccccc4s3)=C(C)NC3=C2C(=O)CC(C)(C)C3)c1OC (centres undefined),nt,nt,7.9*,nt,nt
CCOC(=O)CSc1nc2ccccc2n1C(=O)OCC,8,-5,-1,103,-7
COc1ccc(OC)c2[nH]c(=O)c(CCNC(=O)C(C)C)cc12,-6,-2,2,119,-3
CC1CN(C2CCN(C(=O)COc3ccc(Cl)cc3)CC2)CC(C)O1 (centres undefined),3,5,0,92,0
CCOc1cc(-n2cnnn2)c(OCC)cc1NC(=O)c1cc2ccc(N(CC)CC)cc2oc1=O,-8,53*[fluorescence artefact?],nt,191,84*[fluorescence artefact?]
Cc1ccc2c(Cl)cc(Cl)c(OCC(=O)NC(=O)NCc3ccco3)c2n1,-20,22,-1,90,31
CCOC(=O)c1cc(-c2ccccc2)sc1NC(=O)C(C)Sc1nnnn1C (centres undefined),5,-1,4,118,-11
CCCN1Cc2cccc(C(=O)Nc3ccc(-c4nc5ccccc5[nH]4)cc3)c2C1=O,nt,nt,0,nt,nt
COc1cccc(/C=N/NC(=O)CNC(=O)C2COc3ccccc3O2)c1O (centres undefined),nt,nt,9.6*,nt,nt
O=C(Cc1ccc(Cl)cc1)Nc1ccc(-c2nnc(-c3ccco3)o2)cc1,-23,37,-6,123,68*[fluorescence artefact?]
Cc1nccn1-c1ncnc2sc3c(c12)CCCC3,2,63*,-3,93,1
CCOC(=O)c1cccnc1SC(CC)C(=O)NCc1ccco1 (centres undefined),11,-9,-1,123,-1
CC(=O)Nc1nc2c(c3c1c(=O)oc1ccccc13)CC(C)CC2 (centres undefined),10,8,-4,227*[fluorescence artefact?],12
CCc1ccccc1NC(=O)c1cnc2scc(C)n2c1=O,-2,11,-3,216*[fluorescence artefact?],10
SMILES,MRP resist rev,ERb SRC1 inh,MRP-1 activ,ERa coact pot,ERa SRC1 inh
COc1cc2c(cc1OC)C(=O)CC(C)S2 (centres undefined),nt,nt,-1,nt,nt
CCNc1ccc(C(=O)OCC(=O)c2cc(C)n(Cc3ccc4c(c3)OCO4)c2C)cc1[N+](=O)[O-],nt,nt,5.2*,nt,nt
CCn1c(CSCc2ccc(F)cc2)nnc1SCC(=O)N1CCN(c2ccccc2)CC1,nt,nt,1,nt,nt
Cc1ccc(NC(=O)Cn2nnc(C(=O)Nc3ccc(C)c(C)c3)c2N)cc1,-20,26,0,149,70*[fluorescence artefact?]
Cc1nc(SCC(=O)c2ccccc2)c(C#N)c(-c2ccco2)c1C(=O)NCc1ccco1,6,19,-5,236*,18
O=C(Cc1ccccc1F)Nc1cccc2cccnc12,nt,nt,5.9*,nt,nt
Cc1ccc(-c2nc3cc(NC(=O)C(C)C)ccc3o2)cc1,-6,15,-3,143,11
O=C(Nc1ccccc1[N+](=O)[O-])C1=C(O)CCn2c1nc1ccccc12,-15,49,-1,147,63*
Cc1ccc(-c2noc(C3CCCN(S(=O)(=O)c4ccc5ccccc5c4)C3)n2)o1 (centres undefined),-38,-1,7.3*,81,9
COC(=O)c1oc2ccc(Br)cc2c1NC(=O)CCCN1C(=O)c2ccccc2C1=O,-27,26,1,131,52*
Cc1cc(C)nc(N/N=C/c2ccccc2)n1,nt,nt,1,nt,nt
O=C(COC(=O)Cc1ccc(S(=O)(=O)N2CCOCC2)s1)Nc1ccc2c(c1)OCO2,nt,nt,0,nt,nt
Cc1[nH]c2ccc(-c3nnc(SCC(=O)c4ccccc4F)o3)cc2c1C,-4,46,4,62,70*
O=C(Nc1ncc(Cc2ccc(SC(F)F)cc2)s1)c1ccc(OC(F)F)cc1,nt,nt,-3,nt,nt
C=CC[n+]1c(-c2ccc(OC)c(OC)c2)csc1NNC(=O)Nc1ccccc1,4,-3,-2,80,0
CC1(NC(=O)CC[N+](C)(C)CCO)CS(=O)(=O)CC1S(=O)(=O)[O-] (centres undefined),nt,nt,-1,nt,nt
Nc1ccc2oc(-c3ccc4nc[nH]c4c3)nc2c1,-11,30,-2,33,77*[fluorescence artefact?]
CCc1ccc(CNC(=O)c2cc3c(C)nc4ccccc4c3o2)cc1,-6,60*[fluorescence artefact?],2,64,15
COc1ccc(N2CCN(C(=O)COc3ccccc3)CC2)cc1,4,2,-2,138,3
COC(=O)CCC(=O)NC(=S)Nc1cc(Cl)ccc1Cl,nt,nt,-5,nt,nt
Cc1ccc2nc(-c3cccc(-c4nc5ccc(C)cc5o4)n3)oc2c1,0,12,nt,248*[fluorescence artefact?],7
O=C(Cc1ccccc1)NC(Nc1ccccc1)C(Cl)(Cl)Cl (centres undefined),nt,nt,-5,nt,nt
Cc1cc(C)cc(NC(=O)Cn2c(=O)oc3cc(S(=O)(=O)N4CCC(C)CC4)ccc32)c1,7,54*[fluorescence artefact?],0,26,89*[fluorescence artefact?]
CC(C)c1nnc(NC(=O)c2c(O)c3cccc4c3n(c2=O)CC4)s1,-12,5,nt,111,3
CCC1=NN2C(=N)/C(=C\c3ccc(SCc4ccco4)o3)C(=O)N=C2S1,-7,75*,0,36,75*
SMILES,MRP resist rev,ERb SRC1 inh,MRP-1 activ,ERa coact pot,ERa SRC1 inh
O=C(NCCn1ccc2ccccc21)c1ccc2c(c1)OCO2,-1,-4,0,116,-9
O=C(c1ccc2c(c1)[nH]c(=S)n1c3ccccc3nc21)N1CCN(c2ncccn2)CC1,0,-4,0,73,51*[fluorescence artefact?]
CCN1C(=O)/C(=C2/C=Cc3ccccc3N2C)OC1=S,12,63*[fluorescence artefact?],-3,96,66*[fluorescence artefact?]
Cc1cc(C)c(S(=O)(=O)N2CCCOC2CNC(=O)C(=O)NCCc2c[nH]c3ccccc23)c(C)c1 (centres undefined),nt,nt,-1,nt,nt
O=[N+]([O-])c1c(NCc2ccccc2)cc(N2CCc3ccccc3C2)c2nonc12,nt,nt,3,nt,nt
CC(=O)N1CCc2c(sc(NC(=O)c3ccc4c(c3)OCCO4)c2C#N)C1,-21,-4,-3,96,-1
